In the library only some 8.8% were active in any assay of this set; here they are far more common.
Lamin A splicing = modulators of lamin A splicing | HeLa LMNA splicing GFP/RFP minigene ratio, 48 h | Potency, µM (doses to about 46.1 µM), without a hit: at the top dose ratio change, negative = inhibition, actives largely listed as inhibitors | actives 0.01% (n = 200,000) | AID 1487; active = well fitted inhibition curve with a large enough effect in the signal ratio, with a control signal flat, not every such curve was filed as active; inconclusive = small, poorly fitted or top-dose-only effect, or effect the other way, or a change in a side signal; the % refers to the signal ratio; note: % is set by controls: 0 for no effect and ±100 for the full control effect
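S3 HeLa cells stably expressing lamin A-EGFP splicing minigene plus DsRed2, 600 cells/well, 48 h compound exposure at 37C. Laser-scanning cytometry; analysed as GFP (500-530 nm)/RFP (575-640 nm) total intensity ratio; 0.5% DMSO vehicle.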
ALDH1A1 block = blocks purified human ALDH1A1 activity. actives 7.3% (n = 220,000). Potency, µM (titrated, usually from 75.3 µM), inactives show at the top dose activity, negative = inhibition, hits mostly inhibitors. AID 1030. P00352. Purified ALDH1A1, NADH fluorescence, propionaldehyde substrate; active = well fitted inhibition curve with a large enough effect, not every such curve was filed as active; inconclusive = small, poorly fitted or top-dose-only effect, or another doubt; inactive = no such curve, though single readings can be large or run the other way;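 note: plate controls were no enzyme wells and a reference inhibitor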
HttQ103 aggreg = reduces HttQ103-GFP aggregates in PC12 cells. actives 1.1% (n = 220,000). Potency, µM (top dose mostly 46.1 µM), inactives show top-dose activity change, negative = inhibition, usual class: inhibitors. PC12 HttQ103-GFP aggregates, Acumen cytometry, 40 h. AID 1688; note: % is set by controls: 0 for no effect and ±100 for the full control effect; nearly all actives have a fitted effect of over 60% in size
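Quantitative HTS on tebufenozide-induced (100 nM) PC12 cells stably expressing polyQ103 Huntingtin exon 1–GFP. Reduction of bright GFP aggregates, detected by laser scanning cytometry after lysis, identified actives across the titration.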
HTT ATP protect = cytoprotection in Huntington HTT-Q103 PC12 cell model | Potency, µM (highest dose often 56.4 µM), inactives show cytoprotection (ATP increase), actives largely listed as activators | actives 0.14% (n = 230,000) | PC12 HTT-Q103 induced, cytoprotection, ATP luminescence, 40 h; note: % of control where 0% means no effect; nearly all actives have a fitted effect of over 45% in size
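Quantitative HTS on tebufenozide-induced (100 nM) PC12 cells expressing HTTQ103 exon 1–GFP; compounds tested as a concentration series; survival measured via cellular ATP.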
HPGD inh = HPGD (human) dehydrogenase inhibition. P15428. purified HPGD, NADH fluorescence kinetic, PGE2 substrate. Potency, µM, inactives show at the highest dose activity change, negative = inhibition, hits mostly inhibitors. actives 4.3% (n = 150,000); active = well fitted inhibition curve with a large enough effect, not every such curve was filed as active; inconclusive = small, poorly fitted or top-dose-only effect, or another doubt; inactive = no such curve, though single readings can be large or run the other way; note: % is set by controls: 0 for no effect and ±100 for the full control effect
Target sequence (P15428 whole entry, looked up): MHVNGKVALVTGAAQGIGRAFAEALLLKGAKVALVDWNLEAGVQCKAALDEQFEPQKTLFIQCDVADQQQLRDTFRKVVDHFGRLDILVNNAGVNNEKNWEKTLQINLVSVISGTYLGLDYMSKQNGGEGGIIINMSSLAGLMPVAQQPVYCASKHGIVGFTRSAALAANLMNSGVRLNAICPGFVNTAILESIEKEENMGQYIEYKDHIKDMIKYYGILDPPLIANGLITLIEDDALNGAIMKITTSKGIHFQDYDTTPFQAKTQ
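NADH formation kinetics: reaction with 30 uM PGE2 and 1 mM NAD+ (final), 20 nM enzyme, Tris-HCl pH 8 with Tween 20, after 15 min compound preincubation at room temperature. Fluorescence change, last versus first of five reads.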
Active calls of the source: *; u = inconclusive; x = no result shown; [ ] = dose if it differs, or a comment. Unless noted, calls come from the whole dose curve; as a rule, active = well fitted curve in the direction sought with a large enough effect; inconclusive = small, poorly fitted or top-dose-only effect, or another doubt; inactive = no such curve, though single readings can be large; an effect the other way counts as inactive or inconclusive. Potency is the fitted concentration of half-maximal effect.

SMILES	Lamin A splicing	ALDH1A1 block	HttQ103 aggreg	HTT ATP protect	HPGD inh
COCOc1ccc(Br)cc1C(=O)[C@H]1O[C@H]1c1cccc(OC)c1	x	1%[13.5 µM]	x	u	x
Cc1cc(C[n+]2cc(Br)ccc2N)c2ncccc2c1	x	x	4%[9.22 µM]	6%[10 µM]	x
O=[n+]1c2c(n([O-])c3cc(F)c(N4CCCC4)cc31)CCCC2	4%	20µM*	-10%	0%	-12%
Cc1c(-c2ncn[nH]2)sc(C#N)c1-c1ccccc1	-2%[9.22 µM]	25µM*	-13%	-19%	x
S=c1[nH]nc(-c2ccccn2)n1/N=C/c1cccs1	-4%	2%	8%	x	-19%
Cc1ccc(/C=c2/sc3nnc(-c4ccccc4Cl)n3c2=O)o1	6%	u	13%	-2%	-22%
COC(=O)c1sccc1NC(=O)CSc1ccccc1NC(=O)CNC(C)C	-9%[46 µM]	3.5µM*	15%	-6%	x
CCc1cccc2c(C(=O)COC(=O)c3ccc([N+](=O)[O-])s3)c[nH]c12	-6%	13µM*	-26%	43%[10 µM]	-12%
Cc1nn(CCc2nc(-c3ccco3)cs2)c2[nH]c(=O)cc(C(F)(F)F)c12	7%	2.5µM*	4%	-11%[10 µM]	u
O=C(CNc1ccccc1)c1ccc([N+](=O)[O-])cc1	-11%	3.5µM*	14%	27%[10 µM]	u
O=C(COC(=O)c1ccc([N+](=O)[O-])s1)Nc1ncc(C(F)(F)F)cc1Cl	2%	18µM*	-1%	22%[1.9 µM]	-27%
CC1(C)[C@@H]2CC[C@@](C)(C2)[C@H]1OC(=O)c1ccccc1C(=O)O	x	-2%[13.5 µM]	x	2%[10 µM]	-7%
COc1cc(-c2nnc3sc(C4CCCCC4)nn23)cc(OC)c1OC	-9%	u	u	-27%[0.074 µM]	u
CCOC(=O)CSc1nnc(CSc2nc3sc4c(c3c(=O)[nH]2)CCC4)n1C	2%	-6%	3%[9.22 µM]	-8%	8.9µM*
COc1ccc(NC(=O)N2CCN(c3ccc([N+](=O)[O-])cc3)CC2)cc1OC	x	8.9µM*	-24%	x	x
CC(C)C(=O)Nc1ccc(C(=O)N2CCCCCC2)cc1	6%	0%	8%	1%	2µM*
Cc1cc(C)cc(NC(=O)c2cc(S(=O)(=O)N3CCC(C)CC3)cn2C)c1	-7%[46 µM]	x	x	x	x
O=C(Nc1cccnc1)c1sc2cccc(F)c2c1Cl	u	u	-30%	-29%	x
c1ccc(Cn2nnc3c(N4CCc5ccccc54)ncnc32)cc1	-16%	u	-4%	-3%[10 µM]	u
CN=c1scc(-c2ccccc2F)n1/N=C/c1ccc(O)c(O)c1O	-2%[9.22 µM]	5.6µM*	3%	-46%[10 µM]	x
Cc1nnc(SCC(=O)NC2CCCCC2)s1	14%[46 µM]	-2%	-13%	-18%	x
CCN1CCS/C1=C\C=C\C1=[N+](CC)CCS1	u	-9%	1.1µM*	-66%	x
C=CCOC(=O)C(C(C)=O)C(NC(=O)OC)c1cccc(C(F)(F)F)c1 (configuration not stated)	x	17%[13.5 µM]	x	-17%[10 µM]	x
COc1ccc(NC(=S)Nc2cc(C)[nH]n2)cc1Cl	x	x	15%[9.22 µM]	5%[10 µM]	x
CCn1c(=O)cc(OCC(=O)N2CCN(c3cccc(C(F)(F)F)c3)CC2)c2ccccc21	2%	11µM*	-30%	-91%	u
SMILES	Lamin A splicing	ALDH1A1 block	HttQ103 aggreg	HTT ATP protect	HPGD inh
O=c1oc2ccccc2c(N2CCCC2)c1CN1CCCC1	u	14µM*	-1%	5%	-26%
C[C@@H](C[N+](C)(C)C)OC(N)=O	u	-13%[20.9 µM]	x	u	0%
CN(C)CCNC(=O)c1sc2cccc(F)c2c1Cl	u	14µM*	-3%	-8%	x
CN(C)c1ccc(/C=C/C(=O)c2ccccc2)cc1[N+](=O)[O-]	u	u	-3%	0%[10 µM]	14µM*
CCN1C(=O)c2cccc3c(S(=O)(=O)NCCc4c[nH]c5ccccc45)ccc1c23	-4%	14µM*	24%	2%	-9%
CCOC(=O)c1nc(N)c(C(=O)OCC)[nH]1	7%	u	3.5µM*	-20%	u
COC(=O)c1c(NC(=O)C2C3CCC(O3)C2C(=O)O)sc2c1CCCCCC2 (configuration not stated)	u	3%	-14%	x	-27%
CC(C)=CCn1cnc2c1C(NOCc1ccccc1)=NCN2	x	9%	x	-36%	-10%
CC(=O)N1CCN(C2=NC(=O)C(=C3CCCCC3)S2)CC1	-17%	13µM*	1%	-1%[10 µM]	-9%
CN(C)c1ccc(SC#N)cc1	x	13µM*	-2%[9.22 µM]	12%[10 µM]	x
CC(C)N1CCc2c(sc(NC(=O)c3ccc(S(=O)(=O)N4CCOCC4)cc3)c2C#N)C1	-3%	10µM*	11%	-11%	-14%
Cc1cc(C)c(C#N)c(SCS(=O)Cc2ccccc2)n1 (configuration not stated)	u	8.9µM*	10%	-11%	u
COC(=O)CNC(=O)c1cccc(-c2ccc(OC)cc2)c1	x	-5%	17%[9.22 µM]	2%[10 µM]	x
O=C(CSc1nc2ccccc2c(=O)n1-c1ccc(F)cc1)Nc1ccc(N2CCOCC2)cc1	-12%	-7%	u	9%[10 µM]	-1%
Cc1[nH]n(-c2ccccc2)c(=O)c1/C=N/NC(=O)COc1ccccc1[N+](=O)[O-]	u	4%	u	-13%[10 µM]	-11%
C[N+]1(C)CC(O)[C@H](C(=O)[O-])C1 (some centres not stated)	4%	-14%	x	x	-4%
CSc1nc2ccc(NS(=O)(=O)c3c(Cl)cccc3Cl)cc2s1	u	u	3%	9%[10 µM]	-16%
O=C1OC(c2ccccc2)/C(=C(/O)c2ccccc2)C1=O (configuration not stated)	8%	0.79µM*	-6%	u	-18%
Cc1ccc(C(=O)CSc2nnnn2C(C)C)c(C)c1	-5%	28µM*	-15%	-13%[10 µM]	-17%
